Assay in all cases: NCI-60 one-dose screen, 48 h (100 = growth as untreated, 0 = no growth, -100 = all killed)
What all share (conditions): 10 µM unless noted

Test [1] concerns SR leukemia.
Test [2] relates to RPMI-8226 leukemia.
Test [3] concerns OVCAR-8 ovarian.
Test [4] concerns OVCAR-4 ovarian.
In test [5] the test system is SK-OV-3 ovarian.
Test [6] relates to IGROV1 ovarian.
The test system of test [7] is OVCAR-3 ovarian.
The subject of test [8] is HS 578T breast.
The test system of test [9] is NCI/ADR-RES ovarian.
For test [10], the system named is T-47D breast.
Test [11] deals with BT-549 breast.
Test [12] concerns MDA-MB-435 melanoma.
Test [13] has as its system SW-620 colon.
Test [14] concerns MCF7 breast.
The subject of test [15] is HCT-116 colon.
The test system of test [16] is HCC-2998 colon.
Test [17] deals with KM12 colon.
Test [18] has as its system OVCAR-5 ovarian.

About 83,000 compounds went through this panel and 20% of them were active in at least one assay; those are over-represented in the sample as a whole.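 48-hour exposure, single concentration, 96-well plates; percent growth endpoint where 0 means no net growth. Active: below 10.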 Values without a mark were called inactive. Calls of active or inactive are those of the source.

We go through 9 molecules from PubChem BioAssay (NCI).

As to `COc1ccc(C2=Nc3c/c(=C\c4c(O)[nH]c5cc(Cl)ccc45)ccc3=N2)cc1`, the growth in test [1] was 17%; in [2], 62.8%; in [3], 71.9%; in [4], 90.8%; in test [5], 46.4%; in test [6], 86.9%. Besides, the growth in test [7] is 27%; in test [8], 81.7%; in test [9] it was 56.4%; in test [10] it was 71.7%; in test [11], 77.5%; in test [12], 3.01% (active). The growth in [13] was 57.9%; in [14] it was 36.2%; in [15] it was 70.7%; in test [16], 73.6%; in test [17], 49.5%.

With `Cn1cc(/C=C2/C(=O)Nc3ccccc32)c2ccccc21`, the growth was 94.9% in [1]; 60.5% in [2]; 95.5% in test [3]; 106% in [18]; 86.2% in [4]; 90.4% in test [5]. Besides, the growth in test [7] is 90.2%; in test [8], 89.3%; in test [9], 84.7%; in test [12] it was 106%; in test [13], 102%; in [14] it was 69.2%. Moreover, the growth is 90.4% in [15], 98.2% in test [16] and 14.8% in test [17].

In the case of `CC12CCC(/C(=C/NNc3ccc([N+](=O)[O-])cc3[N+](=O)[O-])C1=O)C2(C)C` (centres undefined), the growth in test [1] is 56.5%; in [2] it was 73.8%; in test [3], 72.7%; in test [4], 74.2%; in test [5], 89.6%; in test [6] it was 68.6%. Besides, the growth in test [7] was 87.4%; in test [8], 110%; in [9] it was 76.5%; in test [10] it was 56.8%; in [11], 69.4%; in test [12], 70.5%. Also, the growth is 64.8% in test [13]; 50.6% in [14]; 50.7% in test [15]; 93.4% in test [16]; 90.7% in test [17].

Turning to `NC(CSC(c1ccccc1)(c1ccccc1)c1ccc2c(c1)OCO2)C(=O)O` (centres undefined), the growth in test [1] was 5.57% (active); in [2] it was -7.99% (active); in [3], 19.4%; in test [4] it was 70.7%; in test [5], 15.2%; in [7] it was 3.46% (active). In addition, the growth in [8] is 15.7%; in [9] it was 53.9%; in test [10] it was 30.2%; in test [11], 22.7%; in test [12] it was -58% (active); in test [13] it was 12.9%. The growth is 10.3% in test [14], 7.34% (active) in [15], 9.26% (active) in test [16] and 13.1% in [17].

Turning to `CCNc1nc(-c2ccc(F)cc2)c(C#N)c(=O)n1C`, the growth was 50.3% in [1]; 91.8% in test [2]; 73.8% in test [3]; 55.2% in [4]; 55.9% in test [5]; 54.1% in test [6]. Besides, the growth in test [7] is 59.1%; in test [8], 37.5%; in [9] it was 67.1%; in test [10], 39.3%; in test [11] it was 42.1%; in test [12] it was 75.2%. Further, the growth was 69.3% in test [13]; 63.4% in test [14]; 52.1% in [15]; 88.8% in test [16]; 72.1% in [17].

In the case of `Clc1ccc(-c2nc(-c3c[nH]c4ncccc34)cs2)cc1`, the growth was 85.4% [100 µM] in test [1]; 91.4% [100 µM] in [2]; 29.7% [100 µM] in [3]; 28.3% [100 µM] in test [4]; 29.3% [100 µM] in [5]; 72.7% [100 µM] in test [6]. Moreover, the growth in [7] was 68.7% [100 µM]; in test [8] it was 44.3% [100 µM]; in [9], 41.2% [100 µM]; in test [10], 62.4% [100 µM]; in test [11], 47.2% [100 µM]; in test [12], 89.2% [100 µM]. For the same molecule, the growth in [13] is 74.3% [100 µM]; in test [14] it was 66.7% [100 µM]; in test [15], 38.6% [100 µM]; in test [16] it was 90.2% [100 µM]; in [17], 76.1% [100 µM].

Consider `COc1ccc(OC)c(-c2cn3nc(-c4c[nH]c5ccc(Br)cc45)sc3n2)c1`, for which the growth in test [1] is 22.1%; in [2], 79.3%; in test [3], 25.6%; in [4], -21.3% (active); in [5] it was 80.8%; in test [6] it was 40.6%. In addition, the growth is 60% in test [7]; 43.7% in test [8]; 32.1% in test [9]; 35.2% in test [10]; 76.2% in test [11]; 24% in test [12]. Further, the growth in test [13] was -3.33% (active); in test [14] it was 12.5%; in [15], 13.2%; in test [16] it was 27.2%; in test [17], 11%.

In the case of `CSCCC(NC(=O)c1ccccc1)C(=O)N/N=C1\S/C(=C/c2ccc(Cl)cc2)C(=O)N1C` (centres undefined), the growth in test [1] is 38.2%; in [2] it was 49.9%; in test [3], 71.1%; in [4] it was 88.8%; in test [5], 84.5%; in test [6], 95.7%. Besides, the growth in [7] is 108%; in test [8], 80.5%; in [9], 96.7%; in [10], 82.9%; in [11], 87.3%; in test [12], 86.2%. Besides, the growth is 93.5% in test [13]; 83.9% in test [14]; 55.2% in test [15]; 96.7% in test [16]; 88.9% in test [17].

For `COc1cc(-c2nc3ccc(C)cc3[nH]2)ccc1OCC(=O)N=Nc1c(O)[nH]c2ccc(Cl)cc12`, the growth in [1] is -32.8% (active); in test [2], -36.6% (active); in test [3], -34.7% (active); in test [18] it was 11.1%; in test [4], -8% (active); in test [5], 32%. In addition, the growth in [7] was -70.2% (active); in test [8], -22.3% (active); in test [9] it was 83.4%; in [11], 68.5%; in test [12], -2.5% (active); in [13], -58.9% (active). Moreover, the growth in test [14] is -64.9% (active); in [15], -34.9% (active); in test [16] it was -32.5% (active); in [17], -40.1% (active).
